Drawing on PubChem BioAssay, this text covers z-score and composite z-score for eleven compounds.

Calls of active or inactive are those of the source.

The nature of assay [1]: optical density shifts of acrAB sulA E. coli – strain DRC41, OD650, 48 h, E. coli filamentation inducer project, primary screen (AID 1152).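 Note: E. coli MC1000 strain DRC41 lacking acrAB efflux pump and sulA.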 Conditions: higher = more signal, called active from +8 up or from −8 down.
Assay [2] is described as follows: probe aLefty1 binding on compound microarray – biochemical, small-molecule microarray, 635/667 nm fluorescence, primary screen (AID 1153).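 Note: score merges spot fluorescence with signal-to-noise ratio from the scanned slide images.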 Conditions: higher = more signal.
A short description of assay [3]: plasmodial surface anion channel blockers, osmotic lysis – cell-based, P. falciparum Indochina, OD700, 1 h, primary screen (AID 1154). Conditions: P. falciparum Indochina infected RBC osmotic lysis, higher = more signal, called active from +8 up or from −8 down.
Assay [4] is described as follows: plasmodial surface anion channel blockers, osmotic lysis – cell-based, P. falciparum Indochina, OD700, 2 h, primary screen (AID 1155).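 Note: lysis reports solute entry through the parasite surface anion channel PSAC.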 Conditions: P. falciparum Indochina infected erythrocytes, higher = more signal, called active from +8 up or from −8 down.
Assay [5] is described as follows: changes in parasitized red cell lysis, either direction – P. falciparum Indochina, OD700, 3 h, PSAC antagonist project, primary screen (AID 1156). Conditions: P. falciparum-infected erythrocytes, osmotic lysis, higher = more signal, called active from +8 up or from −8 down.
Assay [6] is described as follows: plasmodial surface anion channel blockers, osmotic lysis – cell-based, P. falciparum Indochina, OD700, 18 h, primary screen (AID 1157). Conditions: P. falciparum Indochina infected erythrocytes, osmotic lysis OD700, 18 h; higher = more signal, called active from +8 up or from −8 down.
Assay [7] can be described thus: S6 kinase pathway phospho-S6 level changes – cell-based, A549, cytoblot, luminescence, serum-stimulated, primary screen (AID 1158).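 Note: serum-stimulated A549 lung adenocarcinoma cells; signal is phosphorylated S6 detected by cytoblot immunostaining with HRP secondary.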 Conditions: 5 h, higher = more signal.
The target in assay [8] is NADPH oxidase 2 (Homo sapiens) (UniProt P04839). The assay can be described thus: compounds shifting NOX2 Amplex Red fluorescence – cell-based, HEK293-NOX2, PMA-stimulated, NOX inhibitor project, primary screen (AID 1159). Note: test concentration not given here. Conditions: 45 min, higher = more signal, called active from +8 up or from −8 down.
Chain of NADPH oxidase 2 (Homo sapiens) (P04839 whole entry, looked up): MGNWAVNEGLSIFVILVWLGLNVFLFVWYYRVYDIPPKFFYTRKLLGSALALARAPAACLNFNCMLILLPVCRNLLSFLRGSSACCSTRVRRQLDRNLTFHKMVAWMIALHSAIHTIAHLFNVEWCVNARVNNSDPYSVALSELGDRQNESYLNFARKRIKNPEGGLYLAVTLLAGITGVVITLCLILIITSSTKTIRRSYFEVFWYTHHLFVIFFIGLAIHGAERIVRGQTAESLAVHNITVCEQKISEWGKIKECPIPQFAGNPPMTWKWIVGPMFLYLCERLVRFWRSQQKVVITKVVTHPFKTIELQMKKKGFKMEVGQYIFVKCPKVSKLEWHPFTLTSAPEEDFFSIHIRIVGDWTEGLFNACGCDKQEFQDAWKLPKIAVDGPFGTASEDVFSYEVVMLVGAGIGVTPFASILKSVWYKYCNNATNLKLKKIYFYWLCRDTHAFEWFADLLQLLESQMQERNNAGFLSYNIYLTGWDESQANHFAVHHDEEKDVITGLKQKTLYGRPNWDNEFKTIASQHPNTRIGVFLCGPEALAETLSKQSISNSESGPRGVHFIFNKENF
In assay [9] the target is NADPH oxidase 4 (Homo sapiens) (UniProt Q9NPH5). Nature of the assay: compounds shifting NOX4 Amplex Red fluorescence – cell-based, HEK293-NOX4, tetracycline-induced, NOX inhibitor project, primary screen (AID 1160). Conditions: HEK293-NOX4, Amplex Red H2O2 fluorescence, 45 min; higher = more signal, called active from +8 up or from −8 down.
Chain of NADPH oxidase 4 (Homo sapiens) (Q9NPH5 whole entry, looked up): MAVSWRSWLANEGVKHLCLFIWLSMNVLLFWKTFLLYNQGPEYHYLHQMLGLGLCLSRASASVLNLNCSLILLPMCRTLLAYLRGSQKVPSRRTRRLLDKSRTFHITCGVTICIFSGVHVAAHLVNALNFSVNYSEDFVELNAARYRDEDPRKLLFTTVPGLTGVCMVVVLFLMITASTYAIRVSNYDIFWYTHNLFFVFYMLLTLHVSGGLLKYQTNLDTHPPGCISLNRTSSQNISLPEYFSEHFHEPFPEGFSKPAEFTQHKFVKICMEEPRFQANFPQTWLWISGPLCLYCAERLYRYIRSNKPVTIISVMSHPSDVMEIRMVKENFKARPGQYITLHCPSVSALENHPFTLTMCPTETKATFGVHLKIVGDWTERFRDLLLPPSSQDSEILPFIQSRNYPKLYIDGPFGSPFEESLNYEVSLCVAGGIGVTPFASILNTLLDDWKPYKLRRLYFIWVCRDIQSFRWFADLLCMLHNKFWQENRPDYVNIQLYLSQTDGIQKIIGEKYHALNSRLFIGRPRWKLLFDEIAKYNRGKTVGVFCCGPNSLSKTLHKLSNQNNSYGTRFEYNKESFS
Assay [10] has as its target NADPH oxidase 5 (Homo sapiens) (UniProt Q96PH1). The assay can be described thus: compounds shifting NOX5 Amplex Red fluorescence – cell-based, HEK293-NOX5, NOX inhibitor project, primary screen (AID 1161). Conditions: HEK293-NOX5, ionomycin, 45 min, higher = more signal.

Chain of NADPH oxidase 5 (Homo sapiens) (Q96PH1 whole entry, looked up): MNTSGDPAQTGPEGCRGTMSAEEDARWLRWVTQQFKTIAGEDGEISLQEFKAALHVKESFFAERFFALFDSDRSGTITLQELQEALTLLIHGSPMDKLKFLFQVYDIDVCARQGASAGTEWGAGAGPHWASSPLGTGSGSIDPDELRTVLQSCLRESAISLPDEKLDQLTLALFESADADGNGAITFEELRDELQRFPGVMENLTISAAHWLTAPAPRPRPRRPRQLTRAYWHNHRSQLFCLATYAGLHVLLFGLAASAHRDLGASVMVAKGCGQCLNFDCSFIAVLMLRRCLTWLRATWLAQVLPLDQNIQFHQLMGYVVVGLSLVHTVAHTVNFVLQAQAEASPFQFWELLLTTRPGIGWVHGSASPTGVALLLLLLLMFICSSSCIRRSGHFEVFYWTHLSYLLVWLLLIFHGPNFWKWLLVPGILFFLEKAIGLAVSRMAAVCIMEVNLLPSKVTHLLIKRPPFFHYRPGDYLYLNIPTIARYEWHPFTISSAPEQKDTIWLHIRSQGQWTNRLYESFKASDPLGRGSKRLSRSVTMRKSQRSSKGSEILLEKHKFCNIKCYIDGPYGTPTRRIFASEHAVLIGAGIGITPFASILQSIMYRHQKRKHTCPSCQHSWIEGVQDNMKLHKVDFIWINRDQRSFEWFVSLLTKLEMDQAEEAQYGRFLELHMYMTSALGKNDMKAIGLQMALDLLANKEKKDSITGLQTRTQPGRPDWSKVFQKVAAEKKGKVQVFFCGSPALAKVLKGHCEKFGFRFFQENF

For `CC(C)(C)OC(=O)CC[C@]1(C(=O)NCC(O)CO)N=C(c2ccc(OCCCO)cc2)O[C@H]1c1ccccc1CN=[N+]=[N-]` (stereo not given in full), the z-score in [1] is -0.207 (inactive); in assay [3], 17.2 (active); in assay [4], 2.39 (inactive); in [5] it was 0.471 (inactive); in [6], 0.297 (inactive); in assay [7], -0.832. In addition, the z-score was 1.38 (inactive) in assay [8], 1.57 (inactive) in [9] and 2.2 in assay [10]. Further, in [2], the composite z-score was found to be 0.975.

Turning to `O=C(CS)NCCCCCCNC(=O)[C@H]1C[C@H]2C(=O)N3CCC[C@H]3C(=O)N2[C@H]1c1ccc(O)cc1`, the z-score in [1] was -0.827 (inactive); in [3], 3.99 (inactive); in assay [4] it was 0.776 (inactive); in assay [5] it was -1.85 (inactive); in assay [6], 0.179 (inactive); in [7] it was -0.126. The z-score in assay [8] is 1.05 (inactive); in assay [9] it was 0.241 (inactive); in assay [10], 0.247. Moreover, the composite z-score in [2] worked out at 0.157.

Consider `COc1cc2c(cc1O)C(c1ccc(CN3CCCC3)cc1)N(Cc1sc3ccccc3c1Cl)CC2` (stereo not given), for which the z-score is 0.13 (inactive) in assay [1]; 12.5 (active) in [3]; 2.66 (inactive) in assay [4]; 0.913 (inactive) in assay [5]; 1.7 (inactive) in [6]; 0.0223 in [7]. Moreover, the z-score was -3.44 (inactive) in assay [8], -3.41 (inactive) in [9] and -4 in assay [10]. This compound yielded a composite z-score in assay [2] of -0.113.

`C=CC[C@@]1(C(=O)NCc2ccccc2)N=C(c2ccc(OCCCO)cc2)O[C@@H]1c1ccccc1CN=[N+]=[N-]`: the z-score in [1] is -1.52 (inactive); in assay [3], 24 (active); in assay [4] it was 8.62 (active); in assay [5], 2.14 (inactive); in [6], 1.15 (inactive); in assay [7], -0.387. Also, the z-score in [8] was -1.15 (inactive); in [9], -0.499 (inactive); in assay [10], 0.694. In assay [2], this compound displayed a composite z-score of 0.791.

As for `CCCCN1CC=CC23O[C@@H]4C=CCCOC(=O)C4[C@H]2C(=O)N(CCCO)[C@@H]3C1=O` (stereo not given in full), the z-score in [1] was 0.62 (inactive); in [3], 0.158 (inactive); in assay [4], -1.01 (inactive); in assay [5], 0.224 (inactive); in assay [6], -1.34 (inactive); in assay [7], 0.243. Besides, the z-score is -0.168 (inactive) in assay [8], -1.73 (inactive) in assay [9] and -1.34 in assay [10]. Further, the composite z-score in [2] is -0.321.

As to `O=c1cccc(-c2cccc3ccccc23)o1`, the z-score in [1] is 0.109 (inactive); in [3], 6.68 (inactive); in assay [4] it was 1.37 (inactive); in assay [5], -0.276 (inactive); in assay [6], 0.832 (inactive); in assay [7], -0.312. For the same compound, the z-score was -0.112 (inactive) in [8], -2.39 (inactive) in assay [9] and -0.0533 in [10]. The compound further returned a composite z-score in assay [2] of 0.106.

For `CN1C(=O)C2C=CC(C(O)c3ccc(Br)cc3)N(Nc3ccccc3)C2C1=O` (stereo not given), the z-score in assay [1] is -0.506 (inactive); in assay [3] it was 0.884 (inactive); in [4] it was 0.708 (inactive); in assay [5] it was 0.302 (inactive); in assay [6], 0.826 (inactive); in assay [7] it was -0.595. Moreover, the z-score in assay [8] was -0.592 (inactive); in assay [9], -4.5 (inactive); in [10], -2.23. This compound gave a composite z-score in assay [2] of 0.106.

As for `COc1ccc([Si](C)(C)[C@H]2[C@H](CC(=O)N3Cc4ccccc4C[C@H]3CO)O[C@@]3(C(=O)N(Cc4cccc(I)c4)c4ccccc43)[C@@H]2C)cc1`, the z-score was 0.232 (inactive) in assay [1]; 6.74 (inactive) in assay [3]; 1.38 (inactive) in [4]; 2.14 (inactive) in assay [5]; 1.19 (inactive) in assay [6]; 0.452 in assay [7]. The z-score in assay [8] is -1.36 (inactive); in [9], -0.348 (inactive); in assay [10], -2.55. For the same compound, in assay [2], the composite z-score came to 0.0233.

With `OCCCc1cc[n+](Cc2cccc(OC(F)(F)F)c2)cc1`, the z-score in [1] was -0.123 (inactive); in assay [3], 0.514 (inactive); in assay [4], 0.816 (inactive); in [5], 1.54 (inactive); in assay [6], 0.916 (inactive); in [7] it was 0.211. Also, the results for the z-score in assay [8], in assay [9] and in assay [10] were 0.972 (inactive), -0.285 (inactive) and 0.384, respectively. Moreover, the composite z-score in [2] was found to be 0.363.

On to `CC(=O)N1Cc2ccccc2C[C@@]2(N=C(c3ccc(OCCCO)cc3)O[C@H]2c2ccccc2)C1=O`, for which the z-score is 1.6 (inactive) in [1]; 24.1 (active) in assay [3]; 8.42 (active) in assay [4]; 2.76 (inactive) in [5]; 0.944 (inactive) in assay [6]; 2.14 in assay [7]. The z-score in assay [8] is -4.15 (inactive); in assay [9], 0.144 (inactive); in assay [10] it was -2.86. This compound had a composite z-score in assay [2] of 1.29.

With `COc1ccc([Si](C)(C)[C@H]2[C@H](CC(=O)N3CCC[C@H]3CO)O[C@@]3(C(=O)N(Cc4cccc(N5CCC5=O)c4)c4ccccc43)[C@@H]2C)cc1`, the z-score in assay [1] is 0.689 (inactive); in assay [3] it was 6.65 (inactive); in assay [4], 1.06 (inactive); in assay [5] it was 1.47 (inactive); in [6], 0.696 (inactive); in assay [7], 0.249. The z-score in assay [8] is 1.91 (inactive); in assay [9], 0.777 (inactive); in assay [10], 4.69. In addition, in assay [2], the composite z-score is 0.233.
